Experimental data as given in PubChem BioAssay (EPA / NIEHS).
“And” between values parts separate entries of the source, which are not always exact repeats. Equal values may be shown once. Records with an inconclusive call do not appear. A structure can be active in one record and inactive in another. The source made the active and inactive calls. Rule for the calls, unless noted: active = hit-call score of the fitted dose curve at least 0.9, where 1 is the maximum; inactive = score below 0.9.

Key:
[1] = ATG_M_32_CIS: Attagene CIS-FACTORIAL HepG2 Assay for M32 Transcription Factor (Internal Marker) (AID 2282949); conditions: HepG2 Attagene cis-factorial M32 reporter, mRNA; actives raise or lower the signal;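 note: background control marker of the multiplexed CIS panel rather than a real target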
Outline: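 HepG2 transfectants (cis-regulated reporter transcription units) dosed 24 h. Reporter mRNA by RT-PCR plus CE, analysed as gain or loss relative to DMSO.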

[2] = molecular target: Hepatocyte nuclear factor 6 (Homo sapiens) (UniProt Q9UBC0); assay: ATG_HNF6_CIS: Attagene CIS-FACTORIAL HepG2 Assay for human Hepatocyte Nuclear Factor 6 (HNF6) (AID 2282952); conditions: HepG2 Attagene cis-factorial HNF6 reporter transcription; actives raise or lower the signal
Outline: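 First, HepG2 cells were transfected with the multiplexed cis reporter library and dosed with chemical for 24 h. Next, RNA was reverse-transcribed, PCR-amplified and fluorescently labelled. Finally, HpaI-digested fragments were read by capillary electrophoresis.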

[3] = ATG_M_19_TRANS: Attagene TRANS-FACTORIAL HepG2 Assay for M19 Transcription Factor (Internal Marker) (AID 2282974; active = hit-call score of the fitted dose curve at least 0.9, where 1 is the maximum); conditions: HepG2 Attagene TRANS-FACTORIAL M19 internal marker reporter
Outline: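 Multiplexed TRANS format: HepG2 liver cells bearing transient GAL4-UAS reporter units, chemical treatment 24 h, reporter transcripts quantified by RT-PCR plus capillary electrophoresis. DMSO defines baseline.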

[4] = ATG_M_32_TRANS: Attagene TRANS-FACTORIAL HepG2 Assay for M32 Transcription Factor (Internal Marker) (AID 2282984; active = hit-call score of the fitted dose curve at least 0.9, where 1 is the maximum;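 note: transcript level of a background control reporter unit measured by RT-PCR and capillary electrophoresis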); conditions: HepG2 Attagene TRANS M32 internal marker reporter
Outline: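 Internal-marker readout from a multiplexed transcription reporter panel. HepG2 cells were transfected with GAL4-UAS reporter units, treated 24 hours, and reporter transcript levels determined by fluorescence after RT-PCR and capillary separation.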

[5] = ATG_XTT_Cytotoxicity: Cytotoxicity Assessment in the Attagene TRANS-FACTORIAL HepG2 Assay (AID 2283584; active = hit-call score of the fitted dose curve at least 0.9, where 1 is the maximum)
Outline: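 HepG2 cells transiently transfected with GAL4-UAS multiple reporter units, dosed 24 h; cytotoxicity read by XTT as loss of signal versus DMSO baseline.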

[6] = ATG_M_19_CIS: Attagene CIS-FACTORIAL HepG2 Assay for M19 Transcription Factor (Internal Marker) (AID 2282939); conditions: HepG2 Attagene CIS-FACTORIAL M19 internal marker reporter; actives raise or lower the signal
Outline: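 HepG2 cells transiently transfected with cis-regulated multiplexed reporter units, dosed 24 h. Reporter mRNA quantified by RT-PCR and capillary electrophoresis; internal background marker fitted bidirectionally versus DMSO.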

[7] = molecular target: Hypoxia-inducible factor 1-alpha (Homo sapiens) (UniProt Q16665); assay: ATG_HIF1a_CIS: Attagene CIS-FACTORIAL HepG2 Assay for human Hypoxia Inducible Factor 1 (HIF1A) (AID 2282951); conditions: HepG2 Attagene cis-factorial HIF1a reporter transcription; actives raise or lower the signal
Outline: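 Cis-element reporter constructs were transiently transfected into HepG2 cells, which were treated for 24 h; reporter RNA was reverse-transcribed, amplified, labelled and resolved by capillary electrophoresis.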

[8] = molecular target: Heat shock factor protein 1 (Homo sapiens) (UniProt Q00613); assay: ATG_HSE_CIS: Attagene CIS-FACTORIAL HepG2 Assay for human Heat Shock Transcription Factor 1 (HSE) (AID 2282953); conditions: HepG2 HSE cis-reporter, Attagene RNA transcription; actives raise or lower the signal
Outline: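 HepG2 cells transfected with cis-promoter reporter units sensing endogenous transcription factor activity; reporter mRNA quantified 24 h post-dose by RT-PCR and capillary electrophoresis of 6-FAM-labelled products. Bidirectional fitting against DMSO.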

[9] = ATG_PXRE_CIS: Attagene CIS-FACTORIAL HepG2 Assay for human Pregnane X Receptor Element (PXRE) (AID 2282957); conditions: HepG2 Attagene CIS-FACTORIAL PXRE reporter, mRNA; actives raise or lower the signal
Outline: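 After a 24 h chemical incubation, total RNA from transfected HepG2 cells was reverse-transcribed and reporter cDNA amplified, FAM-labeled, HpaI-digested and sized by capillary electrophoresis. DMSO served as baseline for bidirectional curve fitting.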

[10] = BSK_3C_TissueFactor: BioMAP Diversity Plus: 3C Assay for Tissue Factor Biomarker Activity (AID 2282997); conditions: BioMAP 3C HUVEC, tissue factor biomarker readout; actives raise or lower the signal
Outline: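 Tissue Factor measured by ELISA, 24 h after treatment of primary HUVEC in the BioMAP 3C setting.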

[11] = read-out: Intercellular Adhesion Molecule 1 (ICAM1), ICAM1 (gene 3383); assay: BSK_3C_ICAM1: BioMAP Diversity Plus: 3C Assay for Intercellular Adhesion Molecule 1 (ICAM1) Biomarker Activity (AID 2283003); conditions: primary human endothelial cells (HUVEC); actives raise or lower the signal
Outline: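 Chemicals are dosed onto primary human umbilical vein endothelium (3C system). After 24 h, ICAM-1 is measured by ELISA, and responses are fitted bidirectionally relative to DMSO.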

[12] = read-out: Interleukin-8 (IL8), CXCL8 (gene 3576); assay: BSK_3C_IL8: BioMAP Diversity Plus: 3C Assay for Interleukin-8 (IL8) Biomarker Activity (AID 2283020); conditions: primary human endothelial cells (HUVEC); actives raise or lower the signal
Outline: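 Endothelial primary cells of human umbilical vein origin are dosed with chemical; after 24 h the IL-8 biomarker is measured by ELISA, and concentration–response is fitted in both directions versus DMSO.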

[13] = read-out: Thrombomodulin, THBD (gene 7056); assay: BSK_3C_Thrombomodulin: BioMAP Diversity Plus: 3C Assay for Thrombomodulin Biomarker Activity (AID 2283029); conditions: primary human endothelial cells (HUVEC); actives raise or lower the signal
Outline: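 Endothelial cells from umbilical vein are dosed with test chemical and incubated 24 h. Thrombomodulin is then quantified by ELISA, with DMSO serving as negative control and activity baseline.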

[14] = read-out: Urokinase-type plasminogen activator receptor (uPAR), PLAUR (gene 5329); assay: BSK_4H_uPAR: BioMAP Diversity Plus: 4H Assay for Urokinase-type plasminogen activator receptor (uPAR) Biomarker Activity (AID 2283030); conditions: primary human endothelial cells (HUVEC); actives raise or lower the signal
Outline: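 Human umbilical vein endothelial cells in the 4H system, 24 h after chemical dosing. Cell-surface uPAR measured by ELISA, fitted in both directions versus DMSO; cytotoxicity checked by SRB total protein in parallel cultures.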

[15] = read-out: Vascular endothelial growth factor receptor 2 (Homo sapiens) (UniProt P35968); assay: BSK_4H_VEGFRII: BioMAP Diversity Plus: 4H Assay for Vascular endothelial growth factor receptor 2 (VEGFR2) Biomarker Activity (AID 2283031); conditions: primary human endothelial cells (HUVEC); actives raise or lower the signal;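 for AC50: cell-surface VEGFR2 protein level quantified by ELISA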
Outline: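 Primary human umbilical vein endothelial cells (4H system), 24 h exposure; cell-surface VEGFR2 measured by ELISA. Bidirectional fitting versus DMSO; cytotoxicity checked in parallel by SRB total-protein staining.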

[16] = read-out: serum amyloid A (SAA), SAA1 (gene 6288); assay: BSK_CASM3C_SAA: BioMAP Diversity Plus: CASM3C Assay for serum amyloid A (SAA) Biomarker Activity (AID 2283049); conditions: primary human coronary artery smooth muscle cells; actives raise or lower the signal;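 note: SAA protein level quantified by ELISA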
[17] = read-out: Thrombomodulin, THBD (gene 7056); assay: BSK_CASM3C_Thrombomodulin: BioMAP Diversity Plus: CASM3C Assay for Thrombomodulin Biomarker Activity (AID 2283051); conditions: primary human coronary artery smooth muscle cells; actives raise or lower the signal;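 note: thrombomodulin protein level measured by ELISA 24 h after dosing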
[18] = read-out: Vascular cell adhesion molecule 1 (VCAM1), VCAM1 (gene 7412); assay: BSK_CASM3C_VCAM1: BioMAP Diversity Plus: CASM3C Assay for Vascular cell adhesion molecule 1 (VCAM1) Biomarker Activity (AID 2283055); conditions: primary human coronary artery smooth muscle cells; actives raise or lower the signal;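 note: VCAM-1 protein level quantified by ELISA on the cells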
[19] = read-out: Tissue Factor, F3 (gene 2152); assay: BSK_LPS_TissueFactor: BioMAP Diversity Plus: LPS Assay for Tissue Factor Biomarker Activity (AID 2283084); conditions: primary human HUVEC with PBMC; actives raise or lower the signal
Outline: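 Human umbilical vein endothelial cells co-cultured with PBMC were dosed with compound. Cell-surface CD142 was measured by ELISA 24 h later. Activity was fitted bidirectionally against DMSO, with SRB total-protein staining in parallel cultures for cytotoxicity.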

[20] = read-out: Monocyte Chemoattractant Protein-1 (MCP1), CCL2 (gene 6347); assay: BSK_hDFCGF_MCP1: BioMAP Diversity Plus: hDFCGF Assay for Monocyte Chemoattractant Protein-1 (MCP1) Biomarker Activity (AID 2284285); conditions: primary human foreskin fibroblasts
Outline: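 MCP-1 ELISA readout was taken 24 hours after dosing primary human dermal fibroblasts in the hDFCGF system, with DMSO as baseline. Parallel sulforhodamine B staining of total protein tracked overt cytotoxicity.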

Sequence of Hypoxia-inducible factor 1-alpha (Homo sapiens) (Q16665 whole entry, looked up): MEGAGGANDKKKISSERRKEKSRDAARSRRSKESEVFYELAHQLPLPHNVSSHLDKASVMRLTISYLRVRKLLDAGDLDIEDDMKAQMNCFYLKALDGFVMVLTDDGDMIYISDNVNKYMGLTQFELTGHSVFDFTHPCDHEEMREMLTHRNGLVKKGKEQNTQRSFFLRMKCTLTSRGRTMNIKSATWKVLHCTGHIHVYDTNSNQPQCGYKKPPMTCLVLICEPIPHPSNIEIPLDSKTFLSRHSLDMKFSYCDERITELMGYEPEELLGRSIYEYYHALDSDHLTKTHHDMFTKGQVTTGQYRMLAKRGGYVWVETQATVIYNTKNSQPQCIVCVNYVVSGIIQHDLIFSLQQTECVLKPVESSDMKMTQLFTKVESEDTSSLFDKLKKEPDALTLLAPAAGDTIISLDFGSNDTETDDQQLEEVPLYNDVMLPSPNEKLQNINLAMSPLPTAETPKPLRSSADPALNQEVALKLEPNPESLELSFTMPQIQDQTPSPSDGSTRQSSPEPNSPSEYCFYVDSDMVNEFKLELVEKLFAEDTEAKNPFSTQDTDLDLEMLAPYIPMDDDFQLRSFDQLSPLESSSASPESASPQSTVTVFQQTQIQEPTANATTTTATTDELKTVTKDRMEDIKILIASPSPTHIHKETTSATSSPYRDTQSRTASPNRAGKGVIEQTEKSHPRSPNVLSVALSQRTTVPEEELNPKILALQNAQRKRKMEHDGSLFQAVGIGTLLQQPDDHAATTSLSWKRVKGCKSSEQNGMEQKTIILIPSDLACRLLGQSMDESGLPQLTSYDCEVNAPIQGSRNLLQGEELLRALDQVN
Sequence of Hepatocyte nuclear factor 6 (Homo sapiens) (Q9UBC0 whole entry, looked up, the tested form may be a part): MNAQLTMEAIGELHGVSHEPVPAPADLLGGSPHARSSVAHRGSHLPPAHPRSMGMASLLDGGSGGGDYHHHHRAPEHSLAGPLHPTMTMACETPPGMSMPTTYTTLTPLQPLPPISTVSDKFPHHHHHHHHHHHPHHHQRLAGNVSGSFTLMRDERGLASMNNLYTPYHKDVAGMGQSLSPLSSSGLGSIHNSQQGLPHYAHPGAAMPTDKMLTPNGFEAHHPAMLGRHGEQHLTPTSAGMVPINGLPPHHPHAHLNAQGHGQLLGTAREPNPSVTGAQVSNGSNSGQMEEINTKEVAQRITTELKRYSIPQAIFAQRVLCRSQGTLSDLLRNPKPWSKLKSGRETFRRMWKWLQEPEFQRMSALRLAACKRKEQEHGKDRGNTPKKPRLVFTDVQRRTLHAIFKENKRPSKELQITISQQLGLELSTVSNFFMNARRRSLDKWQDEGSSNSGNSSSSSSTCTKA
Sequence of Heat shock factor protein 1 (Homo sapiens) (Q00613 whole entry, looked up): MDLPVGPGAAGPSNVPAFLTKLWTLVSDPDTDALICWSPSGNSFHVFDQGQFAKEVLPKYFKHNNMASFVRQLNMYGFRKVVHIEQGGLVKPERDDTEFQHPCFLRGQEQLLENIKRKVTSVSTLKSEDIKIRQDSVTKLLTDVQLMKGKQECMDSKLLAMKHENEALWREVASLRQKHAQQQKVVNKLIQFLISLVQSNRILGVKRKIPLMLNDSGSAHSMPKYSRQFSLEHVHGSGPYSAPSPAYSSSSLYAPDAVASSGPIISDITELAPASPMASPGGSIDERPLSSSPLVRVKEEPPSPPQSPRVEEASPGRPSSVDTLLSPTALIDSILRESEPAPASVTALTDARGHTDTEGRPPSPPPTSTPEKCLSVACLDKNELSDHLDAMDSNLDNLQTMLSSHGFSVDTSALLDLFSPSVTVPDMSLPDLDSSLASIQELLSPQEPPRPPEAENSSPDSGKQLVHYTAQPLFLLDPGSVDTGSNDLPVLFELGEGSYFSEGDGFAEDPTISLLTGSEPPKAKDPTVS

With COc1ccccc1OCC(O)CO (centres undefined) the outcome [1] was “inactive”, the outcome [2] was “inactive” and the outcome [3] was “inactive”. The outcome [4] was “inactive” and the outcome [5] was “inactive”.

For COc1ccc2ccccc2c1, the outcome [6] was “inactive”, the outcome [7] was “inactive” and the outcome [8] was “inactive”. For the same compound, the outcome [9] was “inactive”, the outcome [3] was “inactive” and the outcome [4] was “inactive”.

For CC1=CCCC(C)(C)C12CCC(C)O2 (centres undefined), the outcome [6] was “inactive”, the outcome [7] was “inactive” and the outcome [2] was “inactive”. The outcome [8] was “inactive”, the AC50 [9] was 1.28 µM (active) and the outcome [3] was “inactive”. The outcome [4] was “inactive” and the outcome [5] was “inactive”.

For COc1ccc(C(=O)c2ccccc2O)c(O)c1, the AC50 [10] was 20 µM (active) and 17.9 µM (active), the outcome [11] was “inactive” and the AC50 [12] was 7.28 µM (active). For the same compound, the outcome [12] was “inactive”, the outcome [13] was “inactive” and the AC50 [14] was 10.2 µM (active). The outcome [14] was “inactive”, the outcome [15] was “inactive” and the outcome [16] was “inactive”. For the same compound, the outcome [17] was “inactive”, the AC50 [18] was 13.4 µM (active) and 3.97 µM (active) and the outcome [19] was “inactive”. The outcome [20] was “inactive”.

For CCC[Si](OC(C)=O)(OC(C)=O)OC(C)=O, the outcome [10] was “inactive”, the outcome [11] was “inactive” and the outcome [12] was “inactive”. For the same compound, the outcome [13] was “inactive”, the outcome [14] was “inactive” and the outcome [15] was “inactive”. The outcome [16] was “inactive”, the outcome [17] was “inactive” and the outcome [18] was “inactive”. The outcome [19] was “inactive” and the outcome [20] was “inactive”.

For CN(C)CCC(c1ccc(Cl)cc1)c1ccccn1 (centres undefined), the outcome [6] was “inactive”, the outcome [1] was “inactive” and the outcome [8] was “inactive”. The outcome [9] was “inactive”, the outcome [3] was “inactive” and the outcome [4] was “inactive”. The outcome [10] was “inactive”, the outcome [11] was “inactive” and the outcome [12] was “inactive”. The outcome [13] was “inactive”, the outcome [14] was “inactive” and the outcome [15] was “inactive”. The outcome [16] was “inactive”, the outcome [17] was “inactive” and the outcome [18] was “inactive”. The outcome [19] was “inactive” and the outcome [5] was “inactive”.

In the case of Cc1c(C(N)=O)cc([N+](=O)[O-])cc1[N+](=O)[O-], the outcome [10] is reported as “inactive”, the outcome [11] is reported as “inactive” and the outcome [12] is reported as “inactive”. For the same compound, the outcome [13] was “inactive”, the outcome [14] was “inactive” and the outcome [15] was “inactive”. The outcome [16] was “inactive”, the outcome [17] was “inactive” and the outcome [18] was “inactive”. The outcome [19] was “inactive” and the outcome [20] was “inactive”.

In the case of CC1=C(CC=O)C(C)(C)CCC1, the outcome [7] is reported as “inactive”, the outcome [2] is reported as “inactive” and the outcome [8] is reported as “inactive”. The AC50 [9] was 0.734 µM (active) and the outcome [4] was “inactive”.

With CCCCCCCCCCCCCC the outcome [6] was “inactive”, the outcome [1] was “inactive” and the outcome [7] was “inactive”. The outcome [2] was “inactive”, the outcome [8] was “inactive” and the outcome [9] was “inactive”. The outcome [3] was “inactive”, the outcome [4] was “inactive” and the outcome [5] was “inactive”.

In the case of CCC(C)NC(N)=O (centres undefined), the outcome [6] is reported as “inactive”, the outcome [1] is reported as “inactive” and the outcome [7] is reported as “inactive”. The outcome [2] was “inactive”, the outcome [8] was “inactive” and the outcome [9] was “inactive”. For the same compound, the outcome [4] was “inactive” and the outcome [5] was “inactive”.

With CC(C)C1OCCN1CCOC(=O)NCCCCCCNC(=O)OCCN1CCOC1C(C)C (centres undefined) the outcome [10] was “inactive”, the outcome [11] was “inactive” and the outcome [12] was “inactive”. The outcome [13] was “inactive”, the outcome [14] was “inactive” and the AC50 [15] was 33 µM (active). For the same compound, the outcome [15] was “inactive”, the outcome [16] was “inactive” and the outcome [17] was “inactive”. The outcome [18] was “inactive”, the outcome [19] was “inactive” and the AC50 [20] was 0.149 µM (active). The outcome [20] was “inactive”.

With COC(=O)c1ccccc1 the outcome [6] was “inactive”, the outcome [1] was “inactive” and the outcome [7] was “inactive”. For the same compound, the outcome [2] was “inactive”, the outcome [8] was “inactive” and the outcome [9] was “inactive”. The outcome [3] was “inactive”, the outcome [4] was “inactive” and the outcome [5] was “inactive”.

For CCCCCCCCCCC1CO1 (centres undefined), the outcome [6] was “inactive”, the outcome [1] was “inactive” and the outcome [7] was “inactive”. The outcome [2] was “inactive”, the outcome [8] was “inactive” and the AC50 [9] was 27 µM (active). For the same compound, the outcome [3] was “inactive”, the outcome [4] was “inactive” and the AC50 [10] was 30.8 µM (active). For the same compound, the AC50 [11] was 36.2 µM (active), the AC50 [12] was 32.8 µM (active) and the outcome [13] was “inactive”. The AC50 [14] was 30.1 µM (active), the AC50 [15] was 34.7 µM (active) and the outcome [16] was “inactive”. For the same compound, the outcome [17] was “inactive”, the AC50 [18] was 3.97 µM (active) and the AC50 [19] was 38.5 µM (active). For the same compound, the outcome [5] was “inactive”.
